Experimental data published in PubChem BioAssay AID1626 (SRMLSC, 2009).
Hit rate of the full screen: of about 220,000 compounds, about 2,000 (0.91%) were called active. Another 2% or so got no clear call; they are omitted. Cut-off read from the data, not from the text of the source: inconclusive = inhibition above about 80% without an active follow-up result; inactive = below that; test concentration not stated here. These entries were drawn from the full list. Measured potencies and affinities stand elsewhere.

Test: M. tuberculosis H37Rv growth inhibitors, H37Rv strain (AID 1626);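 note: bacteria incubated seven days before Alamar blue readout; 0% = bacteria only wells and 100% = bacteria with antibiotic wells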
Settings: active compounds read high, concentration not given here

Row | SMILES | inhibition
1 | COc1ccc(CC2(CO)CCN(Cc3cnn(-c4ccc(F)cc4)c3)CC2)cc1 | -9.12% (inactive)
2 | NC(=O)c1ccccc1NS(=O)(=O)c1ccc2c(c1)OCCO2 | -3.34% (inactive)
3 | CN1CCN(c2ccc(Cl)cc2NC(=O)c2ccc(S(=O)(=O)N(C)C)cc2)CC1 | -2.17% (inactive)
4 | COc1ccc(C(=O)NC(=S)Nc2cccc(NC(=O)c3ccco3)c2)cc1[N+](=O)[O-] | 6.53% (inactive)
5 | CCCN1C(=O)c2ccccc2NC1c1ccc(OC)c(CSc2ccccn2)c1 (stereo not drawn) | -2.45% (inactive)
6 | CCN(CC)S(=O)(=O)c1ccc(/C=C/C(=O)Nc2c(C)n(C)n(-c3ccccc3)c2=O)cc1 | -0.04% (inactive)
7 | Cn1c(=O)c([N+](=O)[O-])c(NCCCn2ccnc2)c2ccccc21 | -3.33% (inactive)
8 | Cc1ccccc1-n1nnnc1SC(C)C(=O)NC1CCCc2ccccc21 (stereo not drawn) | 10.2% (inactive)
9 | Cc1ccc(NCc2nnc(SCC(N)=O)o2)c(C)c1 | -3.32% (inactive)
10 | O=C(CSc1nnc(CNc2ccc(F)cc2)o1)OC1CCCCC1 | 25.5% (inactive)
11 | Cn1c(CNc2cccc(Cl)c2)nnc1SCC(=O)OC1CCCCC1 | 62.1% (inactive)
12 | Cc1ccc(C(=O)CSc2nnc(CNc3ccc(C)cc3C)o2)cc1 | -7.6% (inactive)
13 | COC(=O)Nc1ccc(S(=O)(=O)N2CCCCC2C(=O)NCc2ccco2)cc1 (stereo not drawn) | -7.03% (inactive)
14 | O=C(COC(=O)CNS(=O)(=O)/C=C/c1ccccc1)NC1CCS(=O)(=O)C1 (stereo not drawn) | -7.59% (inactive)
15 | O=C(COc1ccc(Br)cc1Br)NC(=O)NC1CCCC1 | 3.86% (inactive)
16 | Cc1ccc(CNc2ccc(N3CCOCC3)c(C(=O)O)c2)s1 | -3.09% (inactive)
17 | COc1cccc(OCC(O)CN2CCC(CN3C(=O)c4cccc5cccc(c45)C3=O)CC2)c1 (stereo not drawn) | -4.13% (inactive)
18 | O=C1c2cccc3cccc(c23)C(=O)N1CC1CCN(CC(O)COCc2ccc3c(c2)OCO3)CC1 (stereo not drawn) | 76.5% (inactive)
19 | CCN(CC)C(=O)c1cc([N+](=O)[O-])cc2c1-c1ccc([N+](=O)[O-])cc1C2=C(C#N)C#N | 23% (inactive)
20 | CCCCN(CCCC)C(=O)c1cc(Cl)ccc1[N+](=O)[O-] | 11% (inactive)

Row | SMILES | inhibition
21 | C=CCNC(=O)C1CC(=O)N(c2ccc(OCC(=O)Nc3ccc(Cl)c(C(F)(F)F)c3)cc2)C1 (stereo not drawn) | -8.95% (inactive)
22 | Cc1cc(C)c(-c2cc(NC(=O)COC(=O)c3ccc(CO)cc3)n(-c3ccccc3)n2)cc1C | 4.29% (inactive)
23 | COc1ccc(N2CCN(C(=O)CCc3c[nH]c4ccccc34)CC2)cc1 | -4.15% (inactive)
24 | COc1ccc(CNC(=O)COC(=O)CCc2c[nH]c3ccccc23)cc1 | 4.73% (inactive)
25 | COC(=O)C1CCN(C(=O)COC(=O)Cc2c[nH]c3ccccc23)CC1 | 2.16% (inactive)
26 | CC(=O)N1CCN(C(=O)CCc2c[nH]c3ccccc23)CC1 | 3.68% (inactive)
27 | COc1ccc(C)cc1NC(=O)CSc1nnc(-c2ccco2)n1Cc1ccco1 | -0.88% (inactive)
28 | CC(=O)Nc1sc(N/N=C\c2cccc(Cl)c2)nc1-c1cccs1 | 54.5% (inactive)
29 | CCS(=O)(=O)N1CCCC(C(=O)NCCN(C)Cc2ccccc2)C1 (stereo not drawn) | -6.72% (inactive)
30 | Cc1ccc(C(=O)CSc2ncnc3ccccc23)o1 | 10.6% (inactive)
31 | COc1ccc(CCN(Cc2cccs2)S(=O)(=O)c2ccc(C(=O)O)cc2)cc1OC | -3.72% (inactive)
32 | CSc1nnc(-c2cnccn2)n1Cc1ccccc1 | -1.1% (inactive)
33 | CCOc1ccc(OCCCC(=O)NC2=NCCS2)cc1 | -1.83% (inactive)
34 | CC(C)(C)c1ccc(OCCC(=O)NC2=NCCS2)cc1 | -11.7% (inactive)
35 | COc1cccc(CNC23CC4CC(CC(C4)C2)C3)c1OCc1ccccc1 | 13.5% (inactive)
36 | c1ccc(COc2ccccc2CNC23CC4CC(CC(C4)C2)C3)cc1 | 17% (inactive)
37 | CS(=O)(=O)N1CCN(C2Cc3ccccc3C2)CC1 | -13.7% (inactive)
38 | O=[N+]([O-])c1ccc(O)c(C=Nc2ccc3c(c2)OCO3)c1 | 8.62% (inactive)
39 | O=[N+]([O-])c1ccc(O)c(C=Nc2ccc3c(c2)OCCO3)c1 | 77.5% (inactive)
40 | Cc1cccc(Nc2nc(N3CCN(C)CC3)nc(N)c2[N+](=O)[O-])c1 | 16.3% (inactive)

Row | SMILES | inhibition
41 | CCN1CCN(c2nc(N)c([N+](=O)[O-])c(Nc3ccc(C)c(C)c3)n2)CC1 | 51.5% (inactive)
42 | N#Cc1ccccc1Cn1c(=O)n(Cc2ccc(C(=O)NCc3ccco3)cc2)c(=O)c2sccc21 | -3.31% (inactive)
43 | C/C(CC1(O)C(=O)N(C)c2ccccc21)=N\O (stereo not drawn) | -3.6% (inactive)
44 | CN1C(=O)C(O)(CC(=O)c2ccncc2)c2ccccc21 (stereo not drawn) | 3.47% (inactive)
45 | COc1cc(OC)c(N(C)C(=O)CCNC(=O)Cn2cnc3ccccc3c2=O)cc1Cl | -0.76% (inactive)
46 | NC(=NC(=O)c1ccc(Cl)cc1)N1N=CCC1c1ccccc1 (stereo not drawn) | 11.8% (inactive)
47 | COc1ccc(C2c3ccc(O)cc3Oc3ncn(CCN4CCOCC4)c(=N)c32)cc1 (stereo not drawn) | -0.84% (inactive)
48 | Cc1ccc(-c2nn(-c3ccccc3)cc2NC(=O)c2ccccc2)cc1 | -0.55% (inactive)
49 | O=C(Nc1cn(-c2ccccc2)nc1-c1ccc(Cl)cc1)c1ccccc1 | 9.57% (inactive)
50 | CC(=O)Nc1cn(-c2ccccc2)nc1-c1ccccc1 | -0.45% (inactive)
51 | O=C(CCl)Nc1cn(-c2ccccc2)nc1-c1ccc(F)cc1 | 61.8% (inactive)
52 | CNC(=S)N1CCc2ccccc2C1 | 3.08% (inactive)
53 | COc1ccc(NC(=O)C(NC(=O)CNC(C)=O)c2ccc(C)cc2)cc1 (stereo not drawn) | -6.91% (inactive)
54 | O=C(CCN1C(=O)c2ccccc2C1=O)NC(=S)Nc1ccccc1Cl | 9.27% (inactive)
55 | Oc1[nH]c2ccccc2c1C=Nc1ccc2c(c1)OCCO2 | 6.37% (inactive)
56 | O=C(NCCCn1ccnc1)c1cc2nc(-c3ccc(Br)cc3)cc(C(F)(F)F)n2n1 | 6.06% (inactive)
57 | O=C(NCCCn1ccnc1)c1nn2c(C(F)(F)F)cc(-c3ccccc3)nc2c1Cl | -4.76% (inactive)
58 | O=C(O)COCC(=O)Nc1ccccc1-c1ccccc1 | -0.81% (inactive)
